Measurements as given in PubChem BioAssay AID1159580 (chemical genetic matrix, 2015).
The whole screen tested about 5,500 compounds, of which about 2,000 (36%) were called active. Inconclusive results (about 18%) are left out. Cut-off read from the data, not from the text of the source: active = normalized growth mostly below about 0.91 (no sharp cut-off); inconclusive = no clear call, values can overlap the other calls; inactive = mostly above about 0.92. This is one part of the list.

Experiment: chemical genetic growth profiling, strain panel (AID 1159580);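 note: tested at 20 µM; growth read once vehicle control cultures reached saturation at 30 °C; 1 = growth at the plate median or of vehicle wells; lower values mean less growth of the strain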
Settings: growth OD
[1] = S. cerevisiae deletion strains, locus YDL101C, strain DUN1, stronger effect = lower value
[2] = S. cerevisiae deletion strains, locus YHR030C, strain SLT2, stronger effect = lower value

Measured: normalized growth

Cc1ccc(NNC(=O)c2c(C)noc2C)cc1Cl
inactive: S. cerevisiae deletion strains, locus YAR019C, strain CDC15, stronger effect = lower value 0.977 | S. cerevisiae deletion strains, locus YBL105C, strain PKC1, stronger effect = lower value 0.972 | S. cerevisiae deletion strains, locus YBR135W, strain CKS1, stronger effect = lower value 0.982 | S. cerevisiae deletion strains, locus YBR136W, strain MEC1, stronger effect = lower value 0.975 | S. cerevisiae deletion strains, locus YBR160W, strain CDC28, stronger effect = lower value 0.982 | S. cerevisiae deletion strains, locus YDL017W, strain CDC7, stronger effect = lower value 0.979 | S. cerevisiae deletion strains, locus YDL028C, strain MPS1, stronger effect = lower value 0.986 | [1] 0.976 | S. cerevisiae deletion strains, locus YDL108W, strain KIN28, stronger effect = lower value 0.981 | S. cerevisiae deletion strains, locus YDL132W, strain cdc53, stronger effect = lower value 0.987 | S. cerevisiae deletion strains, locus YDL214C, strain PRR2, stronger effect = lower value 0.939 | S. cerevisiae deletion strains, locus YDR052C, strain DBF4, stronger effect = lower value 0.988 | S. cerevisiae deletion strains, locus YDR054C, strain cdc34, stronger effect = lower value 0.993 | S. cerevisiae deletion strains, locus YDR226W, strain ADK1, stronger effect = lower value 0.978 | S. cerevisiae deletion strains, locus YDR477W, strain SNF1, stronger effect = lower value 0.946 | S. cerevisiae deletion strains, locus YER123W, strain YCK3, stronger effect = lower value 0.857 | S. cerevisiae deletion strains, locus YER133W, strain GLC7, stronger effect = lower value 0.947 | S. cerevisiae deletion strains, locus YFL009W, strain cdc4, stronger effect = lower value 0.986 | S. cerevisiae deletion strains, locus YFL029C, strain CAK1, stronger effect = lower value 0.984 | S. cerevisiae deletion strains, locus YFR003C, strain YPI1, stronger effect = lower value 0.983 | S. cerevisiae deletion strains, locus YFR019W, strain FAB1, stronger effect = lower value 0.903 | S. cerevisiae deletion strains, locus YFR028C, strain CDC14, stronger effect = lower value 0.992 | S. cerevisiae deletion strains, locus YGR040W, strain KSS1, stronger effect = lower value 0.925 | S. cerevisiae deletion strains, locus YGR052W, strain FMP48, stronger effect = lower value 0.987 | S. cerevisiae deletion strains, locus YGR092W, strain DBF2, stronger effect = lower value 0.833 | [2] 0.865 | S. cerevisiae deletion strains, locus YHR079C, strain IRE1, stronger effect = lower value 0.964 | S. cerevisiae deletion strains, locus YHR082C, strain KSP1, stronger effect = lower value 1.02 | S. cerevisiae deletion strains, locus YHR205W, strain SCH9, stronger effect = lower value 0.926 | S. cerevisiae deletion strains, locus YIL147C, strain SLN1, stronger effect = lower value 0.983 | S. cerevisiae deletion strains, locus YJL095W, strain BCK1, stronger effect = lower value 0.929 | S. cerevisiae deletion strains, locus YJL128C, strain PBS2, stronger effect = lower value 0.979 | S. cerevisiae deletion strains, locus YJL157C, strain FAR1, stronger effect = lower value 0.923 | S. cerevisiae deletion strains, locus YJR016C, strain ILV3, stronger effect = lower value 0.981 | S. cerevisiae deletion strains, locus YJR066W, strain TOR1 (second series), stronger effect = lower value 0.909 | S. cerevisiae deletion strains, locus YJR066W, strain TOR1, stronger effect = lower value 0.983 | S. cerevisiae deletion strains, locus YKL048C, strain ELM1, stronger effect = lower value 0.916 | S. cerevisiae deletion strains, locus YKL067W, strain YNK1, stronger effect = lower value 0.935 | S. cerevisiae deletion strains, locus YKL101W, strain HSL1, stronger effect = lower value 0.943 | S. cerevisiae deletion strains, locus YKL193C, strain SDS22, stronger effect = lower value 0.985 | S. cerevisiae deletion strains, locus YKL203C, strain TOR2, stronger effect = lower value 1 | S. cerevisiae deletion strains, locus YLR113W, strain HOG1, stronger effect = lower value 0.868 | S. cerevisiae deletion strains, locus YLR133W, strain CKI1, stronger effect = lower value 0.943 | S. cerevisiae deletion strains, locus YLR403W, strain SFP1, stronger effect = lower value 0.92 | S. cerevisiae deletion strains, locus YML070W, strain DAK1, stronger effect = lower value 0.906 | S. cerevisiae deletion strains, locus YMR001C, strain CDC5, stronger effect = lower value 0.984 | S. cerevisiae deletion strains, locus YMR205C, strain PFK2 (second series), stronger effect = lower value 0.955 | S. cerevisiae deletion strains, locus YMR277W, strain FCP1, stronger effect = lower value 0.986 | S. cerevisiae deletion strains, locus YNL006W, strain LST8, stronger effect = lower value 0.99 | S. cerevisiae deletion strains, locus YNL020C, strain ARK1, stronger effect = lower value 0.948 | S. cerevisiae deletion strains, locus YNL161W, strain CBK1, stronger effect = lower value 0.98 | S. cerevisiae deletion strains, locus YNL183C, strain NPR1, stronger effect = lower value 0.98 | S. cerevisiae deletion strains, locus YNL207W, strain RIO2, stronger effect = lower value 0.992 | S. cerevisiae deletion strains, locus YNL222W, strain SSU72, stronger effect = lower value 0.982 | S. cerevisiae deletion strains, locus YNL307C, strain MCK1 (second series), stronger effect = lower value 0.881 | S. cerevisiae deletion strains, locus YOL078W, strain AVO1, stronger effect = lower value 0.98 | S. cerevisiae deletion strains, locus YOL136C, strain PFK27, stronger effect = lower value 0.922 | S. cerevisiae deletion strains, locus YOR061W, strain CKA2, stronger effect = lower value 0.917 | S. cerevisiae deletion strains, locus YOR119C, strain RIO1, stronger effect = lower value 0.976 | S. cerevisiae deletion strains, locus YOR231W, strain MKK1, stronger effect = lower value 0.917 | S. cerevisiae deletion strains, locus YOR329C, strain SCD5, stronger effect = lower value 0.986 | S. cerevisiae deletion strains, locus YPL031C, strain PHO85, stronger effect = lower value 0.944 | S. cerevisiae deletion strains, locus YPL153C, strain RAD53, stronger effect = lower value 0.922 | S. cerevisiae deletion strains, locus YPL204W, strain HRR25, stronger effect = lower value 0.956 | S. cerevisiae deletion strains, locus YPL209C, strain IPL1, stronger effect = lower value 0.973 | S. cerevisiae deletion strains, locus YPL256C, strain CLN2, stronger effect = lower value 0.903 | S. cerevisiae deletion strains, locus YPR025C, strain CCL1, stronger effect = lower value 0.981 | S. cerevisiae deletion strains, locus YPR106W, strain ISR1, stronger effect = lower value 0.981 | S. cerevisiae deletion strains, locus YPR111W, strain DBF20, stronger effect = lower value 0.961 | S. cerevisiae deletion strains, strain NNK1, stronger effect = lower value 0.975 | S. cerevisiae deletion strains, strain TSCII, stronger effect = lower value 0.98

Cc1onc(-c2c(F)cccc2Cl)c1C(=O)Oc1ccccc1
active: S. cerevisiae deletion strains, locus YEL061C, strain CIN8, stronger effect = lower value 0.908
inactive: S. cerevisiae deletion strains, locus YAL013W, strain DEP1, stronger effect = lower value 0.964 | S. cerevisiae deletion strains, locus YBR229C, strain ROT2, stronger effect = lower value 0.962 | S. cerevisiae deletion strains, locus YCL061C, strain MRC1, stronger effect = lower value 0.963 | [1] 0.938 | S. cerevisiae deletion strains, locus YDL134C, strain PPH21, stronger effect = lower value 0.993 | S. cerevisiae deletion strains, locus YDR150W, strain NUM1, stronger effect = lower value 0.943 | S. cerevisiae deletion strains, locus YGR078C, strain PAC10, stronger effect = lower value 0.945 | [2] 0.727 | S. cerevisiae deletion strains, locus YHR087W, strain rtc3, stronger effect = lower value 0.948 | S. cerevisiae deletion strains, locus YJR043C, strain POL32, stronger effect = lower value 0.951 | S. cerevisiae deletion strains, locus YJR075W, strain HOC1, stronger effect = lower value 0.939 | S. cerevisiae deletion strains, locus YLR039C, strain RIC1, stronger effect = lower value 0.857 | S. cerevisiae deletion strains, locus YLR058C, strain SHM2 (second series), stronger effect = lower value 0.973 | S. cerevisiae deletion strains, locus YLR085C, strain ARP6, stronger effect = lower value 0.838 | S. cerevisiae deletion strains, locus YLR262C, strain YPT6, stronger effect = lower value 0.839 | S. cerevisiae deletion strains, locus YML094W, strain GIM5, stronger effect = lower value 0.978 | S. cerevisiae deletion strains, locus YMR219W, strain ESC1, stronger effect = lower value 0.966 | S. cerevisiae deletion strains, locus YMR263W, strain SAP30, stronger effect = lower value 0.979 | S. cerevisiae deletion strains, locus YMR307W, strain GAS1, stronger effect = lower value 0.705 | S. cerevisiae deletion strains, locus YNL153C, strain GIM3, stronger effect = lower value 0.984 | S. cerevisiae deletion strains, locus YNL298W, strain CLA4 (second series), stronger effect = lower value 0.98 | S. cerevisiae deletion strains, locus YNL322C, strain KRE1, stronger effect = lower value 0.973 | S. cerevisiae deletion strains, locus YNR030W, strain Alg12, stronger effect = lower value 0.989 | S. cerevisiae deletion strains, locus YPL055C, strain LGE1, stronger effect = lower value 0.97 | S. cerevisiae deletion strains, locus YPL241C, strain CIN2, stronger effect = lower value 0.994 | S. cerevisiae deletion strains, locus YPR135W, strain CTF4, stronger effect = lower value 0.948 | S. cerevisiae strains, strain wild type, stronger effect = lower value 0.935
